Counter-ions that a name gives are not always drawn.
Tests used:
[1] = test system: U-2932; test: growth inhibition by drug alone (1 - RLU/untreated control) (fraction); higher = stronger inhibition; settings: 177Lu-lilotomab satetraxetan 0 ug/ml
Summary of the method: (§1)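 RIVA or U-2932 cells were left untreated or pretreated for 18 h with a radiolabelled anti-CD37 antibody conjugate (~600 MBq/mg) at 0.5 µg/ml for RIVA or 1 µg/ml for U-2932. The cells were then washed and seeded at 3,000 cells/well on plates pre-printed with the Selleck Cambridge Cancer Compound library, dosed at 10/100 nM for RIVA and 10/1,000 nM for U-2932. From day 3, RealTime-Glo luminescence was read daily after 1 h at 37°C. Growth inhibition was taken as one minus RLU over the mean of the untreated no-drug wells, of which there were 48 per plate.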

[2] = test system: U-2932; test: growth inhibition by drug plus 177Lu-lilotomab satetraxetan (1 - RLU/untreated control) (fraction); higher = stronger inhibition; settings: 177Lu-lilotomab satetraxetan 1 ug/ml
Summary of the method: as §1

[3] = test system: RIVA; test: as above; settings: 177Lu-lilotomab satetraxetan 0.5 ug/ml
Summary of the method: as §1

[4] = test system: RIVA; test: growth inhibition by drug alone (1 - RLU/untreated control) (fraction); higher = stronger inhibition; settings: 177Lu-lilotomab satetraxetan 0 ug/ml
Summary of the method: as §1

Row | Structure (SMILES) | growth inhibition by drug alone ([1]; 10 nM, time (day): 3) | growth inhibition by drug alone ([1]; 10 nM, time (day): 4) | growth inhibition by drug alone ([1]; 10 nM, time (day): 5) | growth inhibition by drug alone ([1]; 10 nM, time (day): 6) | growth inhibition by drug alone ([1]; 1000 nM, time (day): 3) | growth inhibition by drug alone ([1]; 1000 nM, time (day): 4) | growth inhibition by drug alone ([1]; 1000 nM, time (day): 5) | growth inhibition by drug alone ([1]; 1000 nM, time (day): 6) | growth inhibition by drug plus 177Lu-lilotomab satetraxetan ([2]; 10 nM, time (day): 3) | growth inhibition by drug plus 177Lu-lilotomab satetraxetan ([2]; 10 nM, time (day): 4) | growth inhibition by drug plus 177Lu-lilotomab satetraxetan ([2]; 10 nM, time (day): 5) | growth inhibition by drug plus 177Lu-lilotomab satetraxetan ([2]; 10 nM, time (day): 6) | growth inhibition by drug plus 177Lu-lilotomab satetraxetan ([2]; 1000 nM, time (day): 3) | growth inhibition by drug plus 177Lu-lilotomab satetraxetan ([2]; 1000 nM, time (day): 4) | growth inhibition by drug plus 177Lu-lilotomab satetraxetan ([2]; 1000 nM, time (day): 5) | growth inhibition by drug plus 177Lu-lilotomab satetraxetan ([2]; 1000 nM, time (day): 6) | growth inhibition by drug plus 177Lu-lilotomab satetraxetan ([3]; 10 nM, time (day): 3) | growth inhibition by drug plus 177Lu-lilotomab satetraxetan ([3]; 10 nM, time (day): 4) | growth inhibition by drug plus 177Lu-lilotomab satetraxetan ([3]; 10 nM, time (day): 5) | growth inhibition by drug plus 177Lu-lilotomab satetraxetan ([3]; 10 nM, time (day): 6) | growth inhibition by drug plus 177Lu-lilotomab satetraxetan ([3]; 100 nM, time (day): 3) | growth inhibition by drug plus 177Lu-lilotomab satetraxetan ([3]; 100 nM, time (day): 4) | growth inhibition by drug plus 177Lu-lilotomab satetraxetan ([3]; 100 nM, time (day): 5) | growth inhibition by drug plus 177Lu-lilotomab satetraxetan ([3]; 100 nM, time (day): 6) | growth inhibition by drug alone ([4]; 10 nM, time (day): 3) | growth inhibition by drug alone ([4]; 10 nM, time (day): 4) | growth inhibition by drug alone ([4]; 10 nM, time (day): 5) | growth inhibition by drug alone ([4]; 10 nM, time (day): 6) | growth inhibition by drug alone ([4]; 100 nM, time (day): 3) | growth inhibition by drug alone ([4]; 100 nM, time (day): 4) | growth inhibition by drug alone ([4]; 100 nM, time (day): 5) | growth inhibition by drug alone ([4]; 100 nM, time (day): 6)
1 | CCN[C@H]1C[C@H](C)S(=O)(=O)c2sc(S(N)(=O)=O)cc21 [Dorzolamide HCL] | -0.0781 | -0.0488 | -0.0257 | 0.0748 | 0.15 | 0.182 | 0.141 | 0.205 | -0.0513 | -0.0344 | -0.00192 | 0.152 | 0.0973 | 0.164 | 0.191 | 0.279 | 0.311 | 0.443 | 0.471 | 0.489 | 0.267 | 0.375 | 0.389 | 0.37 |  |  |  |  |  |  |  | 
2 | CCOc1cc(C(=O)Nc2ccc(Cl)c(-c3nc4ccccc4[nH]3)c2)cc(OCC)c1OCC | -0.0835 | 0.00922 | -0.0921 | -0.101 | 0.0527 | 0.106 | 0.057 | 0.0205 | -0.0124 | 0.0291 | 0.0337 | 0.147 | 0.147 | 0.267 | 0.28 | 0.362 | 0.452 | 0.548 | 0.564 | 0.568 | 0.625 | 0.648 | 0.668 | 0.654 |  |  |  |  |  |  |  | 
3 | CNC(=O)c1ccc(C)c(-n2c(C)cc(OCc3ccc(F)cc3F)c(Br)c2=O)c1 | -0.0234 | -0.0123 | -0.0323 | 0.108 | 0.24 | 0.241 | 0.147 | 0.195 | -0.0515 | -0.0206 | -0.0169 | 0.111 | 0.253 | 0.259 | 0.213 | 0.294 | 0.41 | 0.508 | 0.521 | 0.522 | 0.384 | 0.458 | 0.462 | 0.428 | -0.177 | -0.212 | -0.219 | -0.282 | -0.0302 | -0.0737 | -0.127 | -0.224
4 | O=c1[nH]nc(Sc2ncc([N+](=O)[O-])s2)n1-c1ccc2c(c1)OCCO2 | -0.0286 | -0.0355 | -0.112 | -0.247 | -0.00347 | 0.024 | -0.0622 | -0.12 | 0.0134 | 0.0456 | 0.0435 | 0.142 | 0.369 | 0.406 | 0.362 | 0.409 | 0.41 | 0.525 | 0.54 | 0.553 | 0.424 | 0.457 | 0.468 | 0.445 |  |  |  |  |  |  |  | 
5 | COC(=O)c1ccc2c(C(=Nc3ccc(N(C)C(=O)CN4CCN(C)CC4)cc3)c3ccccc3)c(O)[nH]c2c1 [BIBF1120 (Vargatef)] | -0.0536 | -0.0365 | -0.0213 | 0.0413 | -0.121 | -0.0853 | -0.113 | -0.173 | -0.06 | -0.0397 | -0.00235 | 0.146 | -0.172 | -0.0703 | -0.0418 | -0.00489 | 0.292 | 0.437 | 0.461 | 0.479 | 0.251 | 0.362 | 0.366 | 0.375 |  |  |  |  |  |  |  | 
6 | Nc1nc(Cl)nc2c1ncn2[C@H]1C[C@H](O)[C@@H](CO)O1 [Cladribine] | -0.0123 | -0.0135 | -0.0163 | 0.0971 | 0.943 | 0.966 | 0.98 | 0.987 | 0.0179 | 0.0736 | 0.11 | 0.212 | 0.942 | 0.971 | 0.983 | 0.989 | 0.528 | 0.571 | 0.602 | 0.611 | 0.683 | 0.807 | 0.843 | 0.878 | 0.0585 | 0.0126 | 0.00678 | 0.0233 | -0.00435 | 0.239 | 0.319 | 0.387
7 | COC(=O)C1=C(C)NC(C)=C(C(=O)OCCCN2CCC(c3ccccc3)(c3ccccc3)CC2)[C@H]1c1cccc([N+](=O)[O-])c1 [S-(+)-Niguldipine hydrochloride] | 0.0443 | 0.0164 | -0.0556 | -0.116 | 0.105 | 0.109 | 0.032 | 0.0169 | -0.0121 | 0.0306 | 0.0867 | 0.111 | 0.113 | 0.151 | 0.317 | 0.268 | 0.569 | 0.592 | 0.608 | 0.623 | 0.527 | 0.552 | 0.566 | 0.562 |  |  |  |  |  |  |  | 
8 | Cc1nc(Nc2ncc(C(=O)Nc3c(C)cccc3Cl)s2)cc(N2CCN(CCO)CC2)n1 | -0.00248 | -0.0473 | -0.15 | -0.0827 | 0.487 | 0.65 | 0.693 | 0.752 | -0.0537 | -0.0412 | -0.0107 | 0.0287 | 0.607 | 0.75 | 0.816 | 0.88 | 0.558 | 0.581 | 0.582 | 0.575 | 0.838 | 0.89 | 0.901 | 0.91 |  |  |  |  |  |  |  | 
9 | CCCCc1nc2cc(/C=C/C(=O)NO)ccc2n1CCN(CC)CC [SB939 (Pracinostat)] | 0.0917 | 0.0424 | -0.0359 | -0.128 | 0.935 | 0.941 | 0.959 | 0.973 | 0.0531 | 0.113 | 0.137 | 0.186 | 0.95 | 0.96 | 0.973 | 0.982 | 0.656 | 0.663 | 0.693 | 0.699 | 0.817 | 0.85 | 0.868 | 0.876 |  |  |  |  |  |  |  | 
10 | CN1CCN(c2cccc(Nc3nc4c(-c5ccc(S(C)(=O)=O)cc5)cccn4n3)c2)CC1 | 0.0344 | 0.0428 | 0.0368 | 0.113 | 0.028 | 0.0442 | 0.0461 | 0.102 | 0.0292 | 0.0656 | 0.062 | 0.17 | -0.0239 | 0.0604 | 0.101 | 0.21 | 0.369 | 0.484 | 0.496 | 0.524 | 0.396 | 0.419 |  |  | -0.0335 | -0.0683 | -0.203 | -0.505 | -0.0314 | -0.0426 | -0.0675 | -0.155
